Data on 33 compounds can be found in PubChem BioAssay AID763 (NMMLSC, 2007).

Values without a mark were called inactive. No rule for the calls is given here.

The target of the experiment is fMet-Leu-Phe receptor (Homo sapiens) (UniProt P21462). The experiment in a line: human FPR1 ligand displacement single-point test – cell-based, single concentration, selectivity assay for FPRL1 ligand SAR project, SAR follow-up (AID 763). The following applies: FPR1-expressing cells, fluorescent ligand binding inhibition, active compounds read high; at 5.4 µM unless noted.
fMet-Leu-Phe receptor (Homo sapiens), sequence (P21462 whole entry, looked up): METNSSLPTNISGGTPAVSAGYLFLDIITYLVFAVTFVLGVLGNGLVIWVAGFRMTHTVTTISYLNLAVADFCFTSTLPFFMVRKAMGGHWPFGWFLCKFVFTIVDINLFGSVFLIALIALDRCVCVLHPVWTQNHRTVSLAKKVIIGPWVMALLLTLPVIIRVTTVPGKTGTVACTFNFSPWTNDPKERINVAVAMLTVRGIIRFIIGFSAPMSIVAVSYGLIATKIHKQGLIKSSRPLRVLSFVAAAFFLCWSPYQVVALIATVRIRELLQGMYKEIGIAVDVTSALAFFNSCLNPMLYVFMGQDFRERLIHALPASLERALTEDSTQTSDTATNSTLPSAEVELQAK
For the compound `COc1ccccc1-c1cc(C(F)(F)F)nc(N2CCN(Cc3ccccc3)CC2)n1`, the inhibition is 1.1% [at 5.2 µM].
On to `COc1ccccc1N1CCN(c2nc(-c3ccc(F)cc3)cc(C(F)(F)F)n2)CC1`, for which the inhibition was -1.1% [at 5.1 µM].
As for `FC(F)(F)c1cc(-c2ccc(Cl)cc2)nc(N2CCN(C(c3ccccc3)c3ccccc3)CC2)n1`, the figure is 2.8% [at 4.4 µM].
As for `Fc1ccc(-c2cc(C(F)(F)F)nc(N3CCN(C(c4ccccc4)c4ccccc4)CC3)n2)cc1`, the figure is 1.3% [at 4.5 µM]; as for `CCCC(CCC)C(=O)Nc1cc(-c2cn3cccnc3n2)ccc1OC`, -2% [at 6.1 µM]; as for `CC(=O)N1CCN(c2nc(-c3ccccc3)c3cc(Cl)ccc3n2)CC1`, 2.2% [at 6.1 µM].
In the case of `COc1ccc(-c2cn3cccnc3n2)cc1NC(=O)c1ccc(C)c(C)c1`, the inhibition was -2.6% [at 6 µM].
With `CCOC(=O)N1CCN(c2nc(-c3ccccc3)cc(C(F)(F)F)n2)CC1`, the inhibition was 1.5% [at 5.8 µM].
For `O=C(O)CC1(CC(=O)N2CCN(c3nc(-c4ccccc4Cl)c4cc(Br)ccc4n3)CC2)CCCC1`, the inhibition was -1.2% [at 3.9 µM].
`COc1ccc(-c2cn3cccnc3n2)cc1NC(=O)c1ccccc1C(F)(F)F`: the inhibition was -3.2%.
With `COc1ccc(-c2cn3cccnc3n2)cc1NC(=O)c1c(-c2ccccc2Cl)noc1C`, the inhibition was 2.7% [at 4.8 µM].
Take `O=C(O)CCC(=O)N1CCN(c2nc(-c3ccccc3)c3ccccc3n2)CC1`: the inhibition is 6.1% [at 5.7 µM].
In the case of `COc1ccc(-c2cc(C(F)(F)F)nc(N3CCN(Cc4ccccc4)CC3)n2)cc1OC`, the inhibition is 4.7% [at 4.9 µM].
Turning to `CC(=O)N1CCN(c2nc(-c3ccccc3)c3cc(C)ccc3n2)CC1`, the inhibition was -0.1% [at 6.4 µM].
As for `FC(F)(F)c1cc(-c2ccccc2)nc(N2CCN(C(c3ccccc3)c3ccccc3)CC2)n1`, the inhibition is -4.1% [at 4.7 µM].
With `CC(C)(C)OC(=O)N1CCN(c2nc(-c3ccccc3)c3ccccc3n2)CC1`, the inhibition is -1.7% [at 5.7 µM].
For the compound `Cc1nc2c3c(-c4ccccc4)nc(N4CCN(C)CC4)nc3nn2c(C)c1CCC(=O)O`, the inhibition was 0% [at 5 µM].
In the case of `Fc1ccc(-c2cc(C(F)(F)F)nc(N3CCN(c4ccccc4)CC3)n2)cc1`, the inhibition was -1% [at 5.5 µM].
Consider `COc1ccc(-c2cn3cccnc3n2)cc1NC(=O)Cc1cccc(C)c1`, for which the inhibition is 4.7% [at 6 µM].
Turning to `COc1cccc(C(=O)Nc2cc(-c3cn4cccnc4n3)ccc2OC)c1`, the inhibition was 1% [at 5.9 µM].
Regarding `COc1ccc(-c2cn3cccnc3n2)cc1NC(=O)c1ccccc1OC`, the inhibition was 3.8% [at 5.9 µM].
For the compound `COc1ccc(-c2cn3cccnc3n2)cc1NC(=O)C1CC1`, the inhibition is -2.9% [at 7.2 µM].
Take `Fc1ccc(-c2cc(C(F)(F)F)nc(N3CCN(Cc4ccccc4)CC3)n2)cc1`: the inhibition is 0% [at 5.3 µM].
Consider `COc1ccc(-c2cn3cccnc3n2)cc1NC(=O)c1cc(C)cc(C)c1`, for which the inhibition was -0.5% [at 6 µM].
For the compound `COc1ccc(-c2cn3cccnc3n2)cc1NC(=O)c1cc(Br)ccc1Cl`, the inhibition is -4% [at 4.9 µM].
As to `COc1ccc(-c2cc(C(F)(F)F)nc(N3CCN(C(c4ccccc4)c4ccccc4)CC3)n2)cc1OC`, the inhibition is -2.6% [at 4.2 µM].
On to `FC(F)(F)c1cc(-c2ccccc2)nc(N2CCN(Cc3ccccc3)CC2)n1`, for which the inhibition was -9.1% [at 5.6 µM].
As to `FC(F)(F)c1nc(N2CCN(Cc3ccccc3)CC2)nc2c1CCCCC2`, the inhibition was 0.9% [at 5.7 µM].
On to `CN1CCN(c2nc(-c3ccccc3)c3cc(Cl)ccc3n2)CC1`, for which the inhibition was 6.1% [at 6.6 µM].
For `CCCC(=O)Nc1cc(-c2cn3cccnc3n2)ccc1OC`, the inhibition was 0.5% [at 7.2 µM].
Take `CCOC(=O)N1CCN(c2nc(-c3ccccc3OC)cc(C(F)(F)F)n2)CC1`: the inhibition was 1%.
In the case of `CCOc1cc(C(=O)Nc2cc(-c3cn4cccnc4n3)ccc2OC)cc(OCC)c1OCC`, the inhibition is 0% [at 4.7 µM].
In the case of `FC(F)(F)c1cc(-c2ccccc2)nc(N2CCN(c3ccccc3)CC2)n1`, the inhibition was 2.9% [at 5.8 µM].

For orientation: inhibition means the change of the read-out against control, counted positive when it falls.
